# Laboratory results reported in PubChem BioAssay (EPA / NIEHS).
# Records with an inconclusive call do not appear. Active and inactive are the calls of the source. Rule for the calls, unless noted: active = hit-call score of the fitted dose curve at least 0.9, where 1 is the maximum; inconclusive = response in the unintended direction; inactive = score below 0.9.
# Tests used:
# [1] = tested on: SERPINA7 (gene 6906); test: CCTE_GLTED_hTBG: CCTE's human Thyroxine-binding Globulin (TBG) Inhibition Assay, Great Lakes Toxicology and Ecology Division (GLTED) Lab (AID 2284343);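 note: active chemicals lower fluorescence versus DMSO baseline by displacing probe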
# How it was run: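 Steps: combine TBG with chemical; incubate 2 hours so that disruptors release ANSA; record fluorescence (380 ex, 475 em). Loss of signal was fitted against DMSO controls.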
# [2] = CCTE_Mundy_HCI_iCellGluta_NOG_NeuronCount: CCTE's Neurite Outgrowth Assay in iCellGluta cells for Neuron Count, Mundy Lab (AID 2284340);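 note: cells fixed about 48 h after compound addition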
# How it was run: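 Neuron count read by automated high-content imaging of Hoechst 33342 and betaIII-tubulin/Alexa Fluor-488 labelling in human iPSC glutamatergic neurons. Activity fitted relative to DMSO.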
# [3] = tested on: Brachyury (BRA) Protein Expression, Deisenroth Lab, TBXT (gene 6862); test: CCTE_Deisenroth_DEVTOX-GLR_legacy_Bra: (Legacy) CCTE's DevTox GLR-Endo Assay Evaluation of Brachyury (BRA) Protein Expression, Deisenroth Lab (AID 2284329; active = hit-call score of the fitted dose curve at least 0.9, where 1 is the maximum; inactive = score below 0.9)
# Description: CCTE_Deisenroth_DEVTOX-GLR_legacy assay is a cell-based, multiplex-readout assay that uses RUES2-GLR, a human pluripotent cell line, with measurements taken at 48 hours after chemical dosing in a 384-well microplateCCTE_Deisenroth_DEVTOX-GLR_legacy_Bra is one of 4 assay components calculated from the CCTE_Deisenroth_DEVTOX-GLR_legacy assay that measures an increase in the percentage of cells in an […] state. It is designed to make measurements of inducible reporter a form of fluorescent protein induction as detected with optical fluorescence microscopy. Percentage Bra+ cells are determined by calculating the number of Bra+ cells divided by cell count. A cell is Bra+ if the cell Bra mean intensity is 5x BMAD above the pluripotent control median cell Bra mean. The assay endpoint was analyzed with bidirectional fitting with the 0.2% DMSO control median percent Bra in the DEVTOX-GLR assay subtracted.Data from the assay component CCTE_Deisenroth_DEVTOX-GLR_legacy_Bra was analyzed into 1 assay endpoint. This assay endpoint, CCTE_Deisenroth_DEVTOX-GLR_legacy_Bra, was analyzed in the positive analysis fitting direction relative to DMSO as the negative control and baseline activity. […] Furthermore, this assay endpoint can be referred to as a secondary readout, because this assay has produced multiple assay endpoints where this one serves as a measure of mesoderm differentiation. […]
# [4] = CCTE_Deisenroth_DEVTOX-GLR_legacy_CellCount: (Legacy) Viability Assessment in CCTE's DevTox GLR-Endo Assay, Deisenroth Lab (AID 2284331; active = hit-call score of the fitted dose curve at least 0.9, where 1 is the maximum; inactive = score below 0.9); conditions: actives raise or lower the signal
# How it was run: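 Human pluripotent RUES2-GLR cells differentiated 48 h with two 24-h-interval exposures, 10-point 1 nM–200 uM series, 0.2% DMSO. Fixed nuclei counted by high-content imaging (5 fields/well); bidirectional fit vs DMSO, n≥4.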
# [5] = tested on: SRY-box transcription factor 17 (SOX17) Protein Expression, Deisenroth Lab, SOX17 (gene 64321); test: CCTE_Deisenroth_DEVTOX-GLR_legacy_Sox17: (Legacy) CCTE's DevTox GLR-Endo Assay Evaluation of SRY-box transcription factor 17 (SOX17) Protein Expression, Deisenroth Lab (AID 2284341; active = hit-call score of the fitted dose curve at least 0.9, where 1 is the maximum; inactive = score below 0.9); conditions: actives raise or lower the signal
# How it was run: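 RUES2-GLR human pluripotent cells differentiated toward endoderm for 48 h, dosed twice at 24 h intervals (1 nM–200 uM, 10 points). Imaging gives % SOX17+ cells (intensity >5x BMAD above pluripotent control median); bidirectional fit versus 0.2% DMSO.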
# [6] = tested on: SRY-box transcription factor 2 (SOX2) Protein Expression, Deisenroth Lab, SOX2 (gene 6657); test: CCTE_Deisenroth_DEVTOX-GLR_legacy_Sox2: (Legacy) CCTE's DevTox GLR-Endo Assay Evaluation of SRY-box transcription factor 2 (SOX2) Protein Expression, Deisenroth Lab (AID 2284346; active = hit-call score of the fitted dose curve at least 0.9, where 1 is the maximum; inactive = score below 0.9)
# Description: CCTE_Deisenroth_DEVTOX-GLR_legacy assay is a cell-based, multiplex-readout assay that uses RUES2-GLR, a human pluripotent cell line, with measurements taken at 48 hours after chemical dosing in a 384-well microplateCCTE_Deisenroth_DEVTOX-GLR_legacy_Sox2 is one of 4 assay components calculated from the CCTE_Deisenroth_DEVTOX-GLR_legacy assay that measures an increase in the percentage of cells in an ectodermal or pluripotent state. It is designed to make measurements of inducible reporter a form of fluorescent protein induction as detected with optical fluorescence microscopy. Percentage Sox2+ cells are determined by calculating the number of Sox2+ cells divided by cell count. […] The assay endpoint was analyzed with bidirectional fitting with the 0.2% DMSO control median percent Sox2 in the CCTE_Deisenroth_DEVTOX-GLR_Endo assay subtracted.Data from the assay component CCTE_Deisenroth_DEVTOX-GLR_legacy_Sox2 was analyzed into 1 assay endpoint. This assay endpoint, CCTE_Deisenroth_DEVTOX-GLR_legacy_Sox2, was analyzed in the positive analysis fitting direction relative to DMSO as the negative control and baseline activity. […] Furthermore, this assay endpoint can be referred to as a secondary readout, because this assay has produced multiple assay endpoints where this one serves as a measure of pluripotency or ectoderm differentiation. […]
# [7] = VALA_MIGHUV1_ScratchOnly_WoundArea: VALA Sciences human Umbilical Vein Endothelial Cell Migration (MIGHUV) Assay, Area of Scratch Wound Inhibited Recovery (AID 2284336)
# How it was run: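 Wound area remaining after 24 h recovery imaged by Hoechst nuclear fluorescence in scratched HUVEC cultures, chemicals added within 30 min of scratching across a 6-point series. Gain of signal fitted against 0.1% DMSO; cytochalasin D positive control.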
# [8] = VALA_TUBHUV_Agonist_TubuleLength: VALA Sciences human Umbilical Vein Endothelial Tubule Formation (TUBHUV) Agonism Assay (AID 2284337)
# How it was run: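 Tubule length quantified by CD31 immunofluorescence imaging after fixation. HUVEC-HDF co-cultures (1:3) pre-grown 3 days with 10 ng/ml VEGF, then dosed 3 days in VEGF medium; 0.1 % DMSO vehicle baseline.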
# [9] = VALA_TUBIPS_Agonist_CellCount: Viability Assessment in the VALA Sciences human iPS-derived Endothelial Tubule Formation (TUBIPS) Agonism Assay (AID 2284338)
# Description: VALA_TUBIPS_Agonist is a cell-based, multiplexed assay that uses human iPS-derived endothelial cells (iPSC). Measurements were taken 72 hours after chemical dosing in a 96-well plate.VALA_TUBIPS_Agonist_CellCount is the one of two assay components measured from the VALA_TUBIPS_Agonist assay. It is designed to make measurements of viability, a form of viability reporter, as detected with fluorescence intensity signals by HCS Fluorescent Imaging technology. Data from the assay component VALA_TUBIPS_Agonist_CellCount was analyzed at the endpoint, VALA_TUBIPS_Agonist_CellCount, in the positive analysis fitting direction relative to DMSO as the negative control and baseline of activity. Using a type of viability reporter, loss-of-signal activity can be used to understand viability. To generalize the intended target to other relatable targets, this assay endpoint is annotated to the cell cycle intended target family, where the subfamily is cell count.
# This HUVEC-HDF assay was designed to detect chemical suppression of tubulogenesis, i.e. antagonism. To measure tubulogenesis antagonism, HUVEC cells were co-cultured with HDF cells at a 1:3 ratio for 3-days in 10 ng/ml VEGF (i.e., favorable conditions with growth factors), then changed to assay medium containing 10 ng/ml VEGF and ToxCast compounds for an additional 3-day period. […]
# [10] = VALA_TUBIPS_Antagonist_CellCount: Viability Assessment in the VALA Sciences human iPS-derived Endothelial Tubule Formation (TUBIPS) Antagonism Assay (AID 2284335)
smiles,measurement,setting,value
Cc1cc(Cl)ccc1OCC(=O)O,AC50,[1],59.6 µM (active)
CCOC(=O)CC(SP(=S)(OC)OC)C(=O)OCC (stereo unspecified),outcome,[2],inactive
COC(=O)c1ccccc1C(=O)OC,outcome,[3],inactive
same,outcome,[4],inactive
same,outcome,[5],inactive
same,outcome,[6],inactive
CCCN(CCC)c1c([N+](=O)[O-])cc(S(N)(=O)=O)cc1[N+](=O)[O-],AC50,[1],5.43 µM (active)
C#CCOS(=O)OC1CCCCC1Oc1ccc(C(C)(C)C)cc1 (stereo unspecified),AC50,[1],25.2 µM (active)
N#Cc1nn(-c2c(Cl)cc(C(F)(F)F)cc2Cl)c(N)c1S(=O)C(F)(F)F (stereo unspecified),outcome,[7],inactive
same,outcome,[8],inactive
same,outcome,[9],inactive
same,outcome,[2],inactive
same,AC50,[1],24.6 µM (active)
C=CCC1=C(C)[C@@H](OC(=O)[C@@H]2[C@@H](C=C(C)C)C2(C)C)CC1=O,outcome,[2],inactive
CCCCNC(=O)n1c(NC(=O)OC)nc2ccccc21,outcome,[2],inactive
CC(C)(C)c1ccc(CSc2cnn(C(C)(C)C)c(=O)c2Cl)cc1,outcome,[10],inactive
same,AC50,[8],7.59 µM (active)
same,AC50,[9],50 µM (active)
same,AC50,[2],6.79 µM (active)
CCCCC(CC)COC(=O)c1ccccc1C(=O)OCC(CC)CCCC (stereo unspecified),AC50,[2],18.8 µM (active)
COP(=S)(OC)Oc1nc(Cl)c(Cl)cc1Cl,AC50,[2],23.1 µM (active)
C=CCC1=C(C)C(OC(=O)C2C(C=C(C)C)C2(C)C)CC1=O (stereo unspecified),outcome,[2],inactive
COC(=O)N(OC)c1ccccc1COc1ccn(-c2ccc(Cl)cc2)n1,AC50,[2],12.7 µM (active)
COP(N)(=O)SC (stereo unspecified),outcome,[2],inactive
Oc1ccccc1-c1ccccc1,AC50,[1],28.1 µM (active)
OC(c1ccc(Cl)cc1)(c1cncnc1)c1ccccc1Cl (stereo unspecified),AC50,[1],36.5 µM (active)
Fc1ccc(Oc2ccnc3cc(Cl)cc(Cl)c23)cc1,AC50,[1],8.16 µM (active)
C=CC1(C)OC(=O)N(c2cc(Cl)cc(Cl)c2)C1=O (stereo unspecified),outcome,[2],inactive
Cc1ccc(-c2c(Cl)nc(C#N)n2S(=O)(=O)N(C)C)cc1,AC50,[2],50 µM (active)
same,AC50,[1],33.1 µM (active)
CCCCOC(=O)c1ccccc1C(=O)OCCCC,outcome,[2],inactive
same,AC50,[1],11.4 µM (active)
CCOc1cc(Oc2ccc(C(F)(F)F)cc2Cl)ccc1[N+](=O)[O-],AC50,[2],50 µM (active)
same,AC50,[1],4.86 µM (active)
CO/C=C(/C(=O)OC)c1ccccc1Oc1cc(Oc2ccccc2C#N)ncn1,AC50,[2],66 µM (active)
CN(C)C(=S)SSC(=S)N(C)C,AC50,[2],0.0675 µM (active)
